Data as given in PubChem BioAssay (Tox21).
Records with an inconclusive call do not appear. Entries that show only a call come without a potency. A number with no mark means an inactive call. Active and inactive are the calls of the source. The call rests on the fitted dose curve; in most records, active means well fitted cell-killing curve with a large enough effect in the repeat runs; inconclusive means weak or mixed curves, or effect the other way; inactive means flat fitted curve, though single readings scatter.

Experiment: qHTS RealTime-Glo MT Cell Viability Assay in HEK293 cells - 8 hour (AID 1224887); further: nearly all actives have a fitted effect of over 50% in size; on activity change, negative = cytotoxicity: top concentration of the series differs between compounds
Conditions: RealTime-Glo luminescence; series mostly up to 76.8 µM
Description: U.S. Tox21 Program National Center for Advancing Translational Sciences [NCATS] NIH Chemical Genomics Center [NCGC] U.S. Environmental Protection Agency [EPA] National Institutes of Environmental Health Sciences [NIEHS] National Toxicology Program [NTP] U.S. Food and Drug Administration [FDA] Tox21 Assay Overview: Measure of cell viability is critical in the cell-base assay. Analysis of cell viability is necessary for the characterization of cell responses to cytotoxic drugs and environmental stress. A RealTime-Glo MT Cell Viability Assay to monitor cell viability in real time of continues cell culture during 40 hours of compound treatment was used to screen Tox21 10K library compounds in Hek293 cells. The RealTime-Glo MT Cell Viability Assay is a nonlytic, homogeneous, bioluminescent method to measure cell viability in real time using a simple, plate-based method. The assay involves adding NanoLuc luciferase and a cell-permeant prosubstrate to cells in culture. Viable cells reduce the proprietary prosubstrate to generate a substrate for NanoLuc luciferase. This substrate diffuses from cells into the surrounding culture medium, where it is rapidly used by the NanoLuc Enzyme to produce a luminescent signal. The signal correlates with the number of viable cells, making the assay well suited for cytotoxicity studies.
Tox21 Assay Protocol Summary: The mixture of Hek293 cell suspension and reagents were dispensed at 600cells/6 ul/well in 1536-well tissue culture treated black solid bottom plates using a Multidrop dispenser. After the assay plates were incubated at a 37 C/5% CO2 incubator for 5 hours, 23 nL of compounds dissolved in DMSO, positive and negative controls was transferred to the assay plate by a pintool work station. The plates were incubated at 37 C for 40 hours. The luminescence intensity were measured at 0h, 8h, 16h, 24h, 32h and 40h time points using ViewLux plate reader during compound treatment.
Potency means the concentration at half of the fitted maximal effect.

SMILES	Potency	activity change, negative = cytotoxicity
N#Cc1c(F)cccc1F	inactive	–
O=C(Cl)c1c(Cl)cccc1Cl	inactive	–
O=C(c1ccccc1)c1ccc2n1CCC2C(=O)O (stereo not given)	inactive	–
CCCCCCOC(=O)CCC	inactive	–
CN(C)C/C=C(/c1ccc(Br)cc1)c1cccnc1	inactive	–
C=C(C)C(=O)OCCOc1ccccc1	inactive	–
Oc1ccc2c(c1)OCO2	inactive	–
CCCCCCCCC(CO)CCCCCC (stereo not given)	inactive	–
Cc1ccc(C(N)=O)cc1N	inactive	–
C=CC(=O)OCCOC(=O)CCC(=O)O	inactive	–
O=C(O)COC(=O)Cc1ccccc1Nc1c(Cl)cccc1Cl	inactive	–
CN1CCC(=C2c3ccccc3C=Cc3ccccc32)CC1	inactive	–
O=C=NC1CCC(CC2CCC(N=C=O)CC2)CC1 (stereo not given)	inactive	–
C=Cc1c(C)c2cc3[nH]c(cc4nc(cc5nc(cc1[nH]2)C(C)=C5CCC(=O)O)C(CCC(=O)O)=C4C)c(C)c3C=C	inactive	–
CC(=O)OC/C=C/c1ccccc1	inactive	–
Cc1ccc(C)o1	inactive	–
COc1ccc(OC)c(OC)c1	inactive	–
NC[C@H]1O[C@H](O[C@H]2[C@H](O)[C@@H](O[C@H]3O[C@H](CO)[C@@H](O)[C@H](N)[C@H]3O)[C@H](N)C[C@@H]2N)[C@H](O)[C@@H](O)[C@@H]1O	–	2.67% [at 6.97 µM]
O=CNc1ccccc1	inactive	–
CC(O)C1CCCCC1 (stereo not given)	inactive	–

SMILES	Potency	activity change, negative = cytotoxicity
O=C(O)C1CCC(C(=O)O)CC1 (stereo not given)	inactive	–
CC(C)(C)C(=O)OCOP(=O)(COCCn1cnc2c(N)ncnc21)OCOC(=O)C(C)(C)C	inactive	–
CC(=O)O[C@@H]1C(=O)O[C@@H]2[C@H]1OC(=O)[C@@H]2OC(C)=O	inactive	–
CC[C@H](C)[C@@H](C(=O)O)n1sc2ccccc2c1=O	inactive	–
CN1CCC(OC(c2ccccc2)c2ccccc2)CC1	inactive	–
CCCOc1ccc2nc(NC(=O)OC)[nH]c2c1	inactive	–
CN(C)CC/C=C1\c2ccccc2COc2ccccc21	inactive	–
CCCC[C@H]1CN(CC2CCOCC2)C(=O)OC12CCN(C1(C)CCN(C(=O)c3c(C)ncnc3C)CC1)CC2	inactive	–
Cl/C(=C\n1cncn1)c1ccc(Cl)cc1Cl	inactive	–
CCOC(=S)SSC(=S)OCC	inactive	–
CC(C(=O)O)c1ccc(-c2ccccc2)c(F)c1 (stereo not given)	inactive	–
Oc1ccc(C(O)CNCCCCCCNCC(O)c2ccc(O)c(O)c2)cc1O (stereo not given)	inactive	–
CC(=O)c1c(C)c([N+](=O)[O-])c(C(C)(C)C)c([N+](=O)[O-])c1C	inactive	–
CCOc1ccc(NC(=O)CC(C)=O)cc1	inactive	–
Cn1c(=O)c2c(ncn2CC(O)CO)n(C)c1=O (stereo not given)	inactive	–
Cc1nc2ccccc2n1Cc1ccc(Cl)cc1	8.49 µM (active)	–
CC(=O)c1ccc2c(c1)[C@H](NC(=O)c1ccc(F)cc1)[C@@H](O)C(C)(C)O2	inactive	–
CCCCOc1ccc(CC(=O)NO)cc1	2.13 µM (active)	–
O=C(NS(=O)(=O)/C=C/c1cccs1)c1ccc(F)cc1Br	inactive	–
CCCCCCCCCCCCC(=O)O	inactive	–
